Several values for one entry are separate records, joined by “and”; a condition that tells them apart may be missing. Equal entries are not always repeated. In all, about 220,000 compounds went through this assay and about 920 (0.42%) were called active. Rule as the data show it: active = inhibition above about 15%; inactive = the rest. Only a selection was taken, and actives are over-represented in it overall. A structure can be active in one record and inactive in another.
Each compound was assayed against Transitional endoplasmic reticulum ATPase (Homo sapiens) (UniProt P55072) (assay: inhibitors of human p97 ATPase, primary screen, biochemical (AID 1481;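 also: 0% = DMSO vehicle and 100% = wells lacking enzyme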)). Settings: recombinant p97 ATPase, Kinase-Glo ATP luminescence, 3 h; at 8 µM; stronger effect = higher value.
Chain of Transitional endoplasmic reticulum ATPase (Homo sapiens) (P55072 whole entry, looked up): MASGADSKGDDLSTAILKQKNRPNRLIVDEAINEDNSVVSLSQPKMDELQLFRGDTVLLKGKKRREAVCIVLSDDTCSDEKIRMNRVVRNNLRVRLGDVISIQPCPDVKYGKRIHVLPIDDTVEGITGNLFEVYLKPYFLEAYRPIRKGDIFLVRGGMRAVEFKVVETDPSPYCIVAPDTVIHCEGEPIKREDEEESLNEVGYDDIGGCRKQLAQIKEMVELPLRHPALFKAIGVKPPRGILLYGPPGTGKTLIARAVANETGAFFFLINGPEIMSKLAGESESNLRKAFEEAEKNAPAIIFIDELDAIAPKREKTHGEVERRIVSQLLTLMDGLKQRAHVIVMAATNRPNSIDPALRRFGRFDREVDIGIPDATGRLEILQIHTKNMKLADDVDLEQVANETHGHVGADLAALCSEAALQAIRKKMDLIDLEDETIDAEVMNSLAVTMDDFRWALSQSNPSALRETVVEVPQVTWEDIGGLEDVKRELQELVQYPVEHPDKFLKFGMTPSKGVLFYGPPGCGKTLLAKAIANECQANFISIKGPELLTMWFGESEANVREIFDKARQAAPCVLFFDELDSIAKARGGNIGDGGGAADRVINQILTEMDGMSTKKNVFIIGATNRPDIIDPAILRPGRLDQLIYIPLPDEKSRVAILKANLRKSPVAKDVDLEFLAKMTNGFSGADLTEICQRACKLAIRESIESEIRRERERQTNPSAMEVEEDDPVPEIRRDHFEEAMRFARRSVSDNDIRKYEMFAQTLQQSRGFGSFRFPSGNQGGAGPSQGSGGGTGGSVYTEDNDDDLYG

| SMILES | inhibition |
| --- | --- |
| CCOC(=O)c1nnn(-c2nc(OC)nc(N(C)C)n2)c1-c1ccccc1 | -0.37% (inactive) |
| CCOc1c(Br)cc(/C=C2\C(=O)N(CCC#N)N=C2C)cc1OC | 26.9% (active) |
| COc1cccc(NC(=S)NCc2ccco2)c1 | 3.44% (inactive) |
| CC1CCN(c2ccc([N+](=O)[O-])c(SCCO)c2)CC1 | 7.8% (inactive) |
| NC(=O)Cc1ccc2c(c1)[nH]c1ccccc12 | 2.82% (inactive) |
| CN(C)C=NC(=O)c1cccn1-c1ncc(C(F)(F)F)cc1Cl | -5.69% (inactive) |
| O=C(/C=C/c1ccc(N2CCOCC2)cc1)c1ccccc1 | 3.1% (inactive) |
| CC1(C)CC(N2CCN(C(c3ccccc3)c3ccccc3)CC2)=CC(=[N+]2CCCCC2)C1 | -4.13% (inactive) |
| CC(C)Sc1nnc([C@H](Cc2ccccc2)NC(=O)OC(C)(C)C)o1 | -6.35% (inactive) |
| CN1CCN(/N=C2/C(=O)Nc3ccc([N+](=O)[O-])cc32)CC1 | -0.51% (inactive) |
| O=C(CN1CCCCC1)Nc1ccccc1Cl | -2.65% (inactive) |
| COc1ccc(-c2cc(-c3ccc(N)cc3)nc(N)c2C#N)cc1OC | 18.6% (active) |
| Cc1cc(C)c2c(n1)nn1c(N3CCOCC3)cc(C)nc21 | 5.86% (inactive) |
| COc1ccccc1CNC(=O)COc1ccc(C)nc1[N+](=O)[O-] | 0.97% (inactive) |
| CCOC(=O)CN1CCC(c2ccccc2)CC1 | -3.38% (inactive) |
| S=C(Cc1ccc(Cl)cc1)N1CCOCC1 | -3.61% (inactive) |
| C=CCn1c(=S)[nH]c2scc(-c3ccco3)c2c1=O | 15.2% (active) |
| O=C(/C=C/Nc1ccc(S(=O)(=O)Nc2cnc3ccccc3n2)cc1)c1cccnc1 | 1.02% (inactive) |
| Cc1cc2nc3c(=O)n(Cc4ccccc4)c(=O)[nH]c3nc2cc1N | 8% (inactive) |
| CCC1(CC)NC(=O)N(CC(=O)OCC(=O)NC(=O)c2ccccc2)C1=O | -0.8% (inactive) |

| SMILES | inhibition |
| --- | --- |
| Nc1nnnn1/N=C/c1cc([N+](=O)[O-])ccc1O | 1.03% (inactive) |
| CCOC(=O)c1ccccc1C(=O)N1CCOCCOCCOCC1 | -4.13% (inactive) |
| CC(=O)NC1C(OCc2ccccc2)OC(COC(C)=O)C(OC(C)=O)C1OC(C)=O (centres undefined) | 1.05% (inactive) |
| CCCCN1C(=O)/C(=C(/C#N)C(N)=O)c2ccccc21 | 1.92% (inactive) |
| C#CCN1C(=O)C(O)(CC(=O)c2cc(OC)ccc2OC)c2ccccc21 (centres undefined) | 4.75% (inactive) |
| O=S(=O)(Cc1ccccc1)c1nc2ccccc2n1Cc1ccccn1 | 2.46% (inactive) |
| Cn1c(=NC(=O)c2ccc3c(c2)OCCO3)sc2cc(S(C)(=O)=O)ccc21 | -0.6% (inactive) |
| CCOC(=O)N1CCC(NC(=O)COc2cc(=O)n(C)c3ccccc23)CC1 | -0.15% (inactive) |
| O=C(Nc1nnc(Cc2ccccc2)s1)c1cnccn1 | 1.61% (inactive) |
| Brc1ccc(-c2csc(N/N=C/c3cccnc3)n2)cc1 | 0.38% (inactive) |
| Cc1ccccc1OCCC(=O)Nc1c(C)n(C)n(-c2ccccc2)c1=O | 3.48% (inactive) |
| Cc1ccccc1Nc1c(-c2ccccc2)nc2ncccn12 | 4.55% (inactive) |
| CC(Sc1cccc[n+]1[O-])C(=O)Nc1cccc(S(=O)(=O)N2CCOCC2)c1 (centres undefined) | 4.59% (inactive) |
| O=C(CCc1ccccc1)Nc1nn[nH]n1 | -3.71% (inactive) |
| CCOC(=O)c1cc2c(nc1NC(=S)Nc1ccccc1)CC(C)(CC)OC2 (centres undefined) | -6.73% (inactive) |
| CCN1CCc2nc(NC(=O)c3cc(F)c(F)cc3Cl)sc2C1 | 4.45% (inactive) |
| C/C(CCc1ccccc1)=N\NC(=O)c1ccc(CN2CCOCC2)cc1 | 6.17% (inactive) |
| Cn1c(SCC(=O)C(C)(C)C)nnc1-c1ccccn1 | -4.36% (inactive) |
| O=C(C1=C(O)C(=O)N(CCOCCO)C1c1ccccn1)c1cccs1 (centres undefined) | 2.8% (inactive) |
| COc1cc(OC)c(C(=O)Nc2ccccc2-c2ccccc2)cc1OC | 0.92% (inactive) |

| SMILES | inhibition |
| --- | --- |
| O=C(/C=C/c1ccc2c(c1)OCCO2)c1ccc(O)cc1 | 9.09% (inactive) |
| COCC(C)NCc1cc(Br)ccc1OC (centres undefined) | 0.25% (inactive) |
| O=C(CCl)N(Cc1cccc([N+](=O)[O-])c1)c1cccc(Cl)c1 | -3.6% (inactive) |
| C=CCNC(=S)NNC(=O)c1cc(Cl)ccc1OC | 2.04% (inactive) |
| Cc1nnc2n1N=C(c1ccc3c(c1)NC(=O)CO3)CS2 | 4.3% (inactive) |
| C#CCOCCOCCOCCNc1nc(N2CCN(C(=O)[C@H](CCCCN)n3cc([C@@H](N)C(C)CC)nn3)CC2)nc(N2CCN(C(=O)[C@H](Cc3ccc(O)cc3)n3cc([C@@H](N)C(C)CC)nn3)CC2)n1 (some centres undefined) | 13.3% (inactive) |
| NC(=O)c1ccc(NC(=O)COC(=O)c2c3c(nc4ccccc24)/C(=C\c2ccc4c(c2)OCO4)CCC3)cc1 | 21.3% (active) |
| CCN1C(=O)/C(=C2/Sc3ccccc3N2CCCS(=O)(=O)O)SC1=S | 16.4% (active) and -0.77% (inactive) |
| CC(=O)Nc1ccc(CC#N)cc1 | 3.27% (inactive) |
| O=C(OCC1O[C@@H](OC(=O)c2cc(O)c(O)c(O)c2)[C@@H](OC(=O)c2cc(O)c(O)c(O)c2)[C@@H](OC(=O)c2cc(O)c(O)c(O)c2)[C@@H]1OC(=O)c1cc(O)c(O)c(O)c1)c1cc(O)c(O)c(O)c1 (some centres undefined) | 67% (active) |
| COc1cc(C(F)(F)F)c(C(=O)N(C)c2ccc(Cl)cc2)cn1 | -1.66% (inactive) |
| Oc1c(C=Nc2cccc3nsnc23)ccc2ccccc12 | 40.4% (active) |
| C/C=N/N(c1ccccc1)c1ccccc1 | 0.39% (inactive) |
| Oc1ccc(N=Cc2c(O)ccc3ccccc23)cc1 | 9.71% (inactive) |
| CCCCN1C(=O)/C(=C/C=C2/C=Cc3ccccc3N2CC)SC1=S | 6.25% (inactive) |
| O=C(N/N=C/c1ccccc1O)/C(=C/c1ccccc1)CCO | 2.01% (inactive) |
| O=C(c1[nH]ncc1-c1ccc(Cl)cc1)C1CO1 (centres undefined) | 18.1% (active) |
| Cn1cccc1/C=N/NC(=O)CNc1cccc2ccccc12 | 3.45% (inactive) |
| N=C1C(c2nc3ccccc3s2)=C(O)CN1NC(=O)c1ccc([N+](=O)[O-])cc1 | 28.3% (active) |

— PubChem BioAssay AID1481 (The Scripps Research Institute Molecular Screening Center, 2009)
